High-throughput results deposited in PubChem by National Center for Advancing Translational Sciences (NCATS).
In the library only some 0.54% were active in any assay of this set; here they are far more common.
EPAC2 antag = blocks human EPAC2 exchange factor; Q8WZA2; EPAC2 GEF exchange of Rap1B-BODIPY-GDP, fluorescence; Potency, µM (titrated, usually from 114 µM), for inactives: top-dose activity, negative = inhibition, usual class: inhibitors; 360,000 tested, 0.18% active; AID 720708; further: on the % scale 0 is the no-effect control and ±100 the full control effect; nearly all actives have a fitted effect of over 45% in size
EPAC1 agonist = EPAC1 (human) agonism | 360,000 tested, 0.073% active | O95398 | EPAC1 agonist qHTS, biochemical assay; response scale: 100% = response to 6.5 mM cAMP | Potency, µM (highest dose often 154 µM), for inactives: at the top dose activation, usual class: activators; further: nearly all actives have a fitted effect of over 60% in size
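EPAC1 100 nM, Rap1B–BODIPY-GDP 250 nM, unlabeled GDP 50 uM; compound titration; 5 min RT; kinetic read ex480/em540 at 5-min intervals ×30 min; data normalized to 6.5 mM cAMP agonist control.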
EPAC2 agonist = agonists of human EPAC2 (RAPGEF4) | Q8WZA2 | EPAC2 activation, biochemical qHTS; response scale: 100% = 6.5 mM cAMP response | Potency, µM (highest dose often 154 µM), inactives show at the top dose activation, most hits filed as activators | 360,000 tested, 0.079% active | AID 720711; further: nearly all actives have a fitted effect of over 50% in size
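Compounds were titrated in qHTS against a Rap1B-BODIPY-GDP (250 nM) complex with EPAC2 (100 nM) and GDP (50 uM). BODIPY-GDP release tracked at 480/540 nm over 30 min at room temperature, normalized to 6.5 mM cAMP.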
EPAC1 antagonist = EPAC1 (human) antagonism. O95398. EPAC1 GEF assay, Rap1b-BODIPY-GDP exchange fluorescence. Potency, µM (titrated, usually from 115 µM), for inactives: at the top dose activity change, negative = inhibition, actives largely listed as inhibitors. 360,000 tested, 0.14% active;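 further: plate controls were vehicle for no effect and positive control for full effect; nearly all actives have a fitted effect of over 50% in size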
TDP1 inh = blocks human tyrosyl-DNA phosphodiesterase 1 | Potency, µM (highest dose often 130 µM), for inactives: at the highest dose activity change, negative = inhibition, most hits filed as inhibitors | 350,000 tested, 0.28% active | Q9NUW8 | recombinant TDP1, AlphaScreen DNA substrate cleavage | AID 485290; further: on the % scale 0 is the no-effect control and ±100 the full control effect; nearly all actives have a fitted effect of over 40% in size
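E. coli-derived human Tdp1, 1 nM final. Cpd preinc 15 min RT; substrate 15 nM final, 5 min RT; AS bead mix 10 ug/ml final, 10 min RT. Signal loss = tyrosine-FITC cleavage. No-enzyme wells = max signal.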
ERG-DNA inh = ERG Ets/DNA interaction inhibition; Potency, µM (highest dose often 76.9 µM), inactives show top-dose FP activity, negative = inhibition, usual class: inhibitors; P11308; AID 624246; fluorescence polarization, His-ERG Ets domain / labelled DNA; 370,000 tested, 0.028% active; active means well fitted inhibition curve with a large enough effect in the polarisation, with a control signal flat; inconclusive means small, poorly fitted or top-dose-only effect, or effect the other way, or a change in a side signal; inactive means no such curve, though single readings can be large or run the other way; the % refers to the polarisation;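 further: polarization taken with two DNA probes labelled with fluorescein and Texas red; % of control where 0% means no effect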
Target sequence (P11308 whole entry, looked up, the tested form may be a part): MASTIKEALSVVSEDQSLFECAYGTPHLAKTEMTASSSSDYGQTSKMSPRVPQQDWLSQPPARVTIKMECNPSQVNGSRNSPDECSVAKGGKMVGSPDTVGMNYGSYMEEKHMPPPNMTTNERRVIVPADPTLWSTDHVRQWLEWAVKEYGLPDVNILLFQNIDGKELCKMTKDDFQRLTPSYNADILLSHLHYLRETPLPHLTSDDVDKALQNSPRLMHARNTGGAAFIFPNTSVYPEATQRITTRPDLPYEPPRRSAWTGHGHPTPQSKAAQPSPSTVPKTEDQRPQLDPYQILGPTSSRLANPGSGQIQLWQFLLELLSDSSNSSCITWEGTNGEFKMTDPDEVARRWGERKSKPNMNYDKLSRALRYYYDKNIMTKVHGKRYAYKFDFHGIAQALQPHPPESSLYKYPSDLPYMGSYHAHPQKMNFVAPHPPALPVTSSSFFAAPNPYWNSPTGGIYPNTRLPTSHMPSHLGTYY
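His-tagged ERG Ets domain (1 uM in the protein solution; 300mM KCl, 50mM Tris-HCl, 1mM EDTA, 1mM DTT, pH 7.5) received compound, then a probe mix of 5 nM fluorescein-DNA and 100nM Texas-615-DNA. Fluorescence polarization was read for both dyes.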
An asterisk follows results filed as active; ? = inconclusive; / = not tested or not shown; [ ] = dose if it differs, or a comment. Unless noted, the call rests on the fitted dose curve; in most records, active means well fitted curve in the direction sought with a large enough effect; inconclusive means small, poorly fitted or top-dose-only effect, or another doubt; inactive means no such curve, though single readings can be large; an effect the other way counts as inactive or inconclusive. Potency means the concentration at half of the fitted maximal effect.

SMILES	EPAC2 antag	EPAC1 agonist	EPAC2 agonist	EPAC1 antagonist	TDP1 inh	ERG-DNA inh
Cc1nn(-c2ccc(F)cc2)c(Cl)c1/C=N/NC(=O)c1ccc(O)cc1	-4%	4%	8%	-4%	5%	0%
Cc1ccccc1C(=O)/C(C#N)=N/Nc1c(C)n(C)n(-c2ccccc2)c1=O	79µM*	-11%	-68%	-7%	11%	-3%
CCN1CCc2c(sc(NC(=O)CSc3ccccc3)c2-c2nc3ccccc3s2)C1	/	/	/	/	0%	1%
Cc1ccc2oc(=O)n(Cc3ccc(OC(C)C)cc3)c2c1	?	-13%	8%	-9%	/	-3%
Cc1ccc(NS(=O)(=O)c2cc3c(cc2-c2ccsc2)NC(=O)CO3)cc1C	/	/	/	/	0%	/
COc1ccc(C2N=C(Nc3nc4ccccc4o3)NC3=C2C(=O)CC(C)(C)C3)cc1 (configuration not stated)	/	/	/	/	0%	/
O=C1N(Cc2cccnc2)C[C@@H]2C[C@@H](c3ccc(C(F)(F)F)cc3)N3CCC[C@@]123	0%	-5%	-7%	1%	5%	-5%
CCOC(=O)N1CCC(N2Cc3cccc(C(=O)NCc4ccc5c(c4)OCO5)c3C2=O)CC1	-11%	-11%	0%	7%	50µM*	8%
O=C(Nc1ccc2nc(-c3ccc4nc[nH]c4c3)[nH]c2c1)c1cccs1	50µM*	13%	?	-8%	-9%	?
O=C1NC(=S)S/C1=C\c1cc(Cl)ccc1Cl	56µM*	-7%	-11%	?	/	0%
COc1ccc(/C=C2\SC(=O)N(CCC(=O)Nc3ccc(S(=O)(=O)Nc4nccs4)cc3)C2=O)cc1	15%	0%	-4%	-24%	-2%	-3%
COc1cc(-c2nnc(COC(=O)c3cc(C)no3)o2)cc(OC)c1OC	8%	-13%	9%	-14%	1%	-2%
O=C(c1ccc(N2C(=O)C3C4CC(C(Br)C4Br)C3C2=O)cc1)N1CCCCC1 (configuration not stated)	-4%	7%	0%	-12%	32µM*	0%
COc1ccc(CCNC(=O)CSc2nc(N)c(C#N)c(-c3cccs3)c2C#N)cc1OC	2%	-1%	-3%	32µM*	5%	-11%
CC(=O)C[C@H]1SC[C@@H](C(C)C)N1S(=O)(=O)c1ccc(C)cc1	40µM*	4%	6%	-19%	/	/
O=C(O)c1sc(C(=O)O)c(-c2ccccc2)c1-c1ccccc1	0%	6%	10%	7%	/	/
CCCCC#Cc1ccccc1CC(=O)Nc1ccccc1	?	-9%	-4%	0%	50µM*	4%
O=C(CSc1nnc2ccccn12)NC(=O)c1ccccc1Cl	2%	6%	6%	-1%	25µM*	1%
CN(C)c1ccc(/C=C/C(=O)c2ccc3c(c2)OCO3)cc1	59%	63µM*	100µM*	89%	-2%	80%
CCCN1CNc2c(c(=O)[nH]c(=S)n2CCc2cc(OC)cc(OC)c2)C1	/	/	/	/	-8%	/
Cc1cc2ccccc2n1CCNC(=O)c1cccs1	-2%	-1%	13%	-18%	6%	32µM*
CN(C)c1ccc(Cc2cc3c(O)ccc(O)c3cc(Cc3ccc(N(C)C)cc3)c2=O)cc1	-5%	9%	10%	50µM*	/	/
O=C(Nc1ccc2nc(-c3ccco3)c(-c3ccco3)nc2c1)N1CCN(c2ccccn2)CC1	-14%	2%	2%	35µM*	0%	8%
O=S(=O)(c1ccccc1Br)N1CCN(c2nc(-c3ccccc3)nc3ccccc23)CC1	/	/	/	/	0%	/
Cc1nc2ccccc2n1-c1ccccc1	14%	-3%	-1%	9%	4%	-7%
SMILES	EPAC2 antag	EPAC1 agonist	EPAC2 agonist	EPAC1 antagonist	TDP1 inh	ERG-DNA inh
COc1ccc(/C=N/Nc2ccc(C(=O)O)cc2)cc1OC	-8%	15%	5%	0%	/	0%
Cc1noc(C)c1S(=O)(=O)N(C)C[C@H]1Oc2c(cccc2N(C)C)C(=O)N([C@H](C)CO)C[C@@H]1C	14%	-9%	-1%	3%	100µM*	1%
COc1cc(NS(=O)(=O)c2ccc(Nc3nc(-c4ccccc4)cs3)cc2)nc(OC)n1	-6%	-2%	-1%	79µM*	11%	0%
COc1ccc(C2c3c(ncn(CCCc4ccccc4)c3=N)Oc3ccc4ccccc4c32)cc1OC (configuration not stated)	/	/	/	/	6%	/
COc1oc(=O)c2cc(N)ccc2c1Cl	/	/	/	/	21%	/
N#C/C(C(=O)N1CCCCC1)=C1\Nc2ccccc2S1	5%	2%	6%	-9%	3%	-2%
Nc1nc(NCc2ccc(Cl)cc2)c2[nH]cnc2n1	/	/	/	/	2%	/
CC(C)c1ccc(Nc2nc(Nc3ccc(Cl)cc3)nc(N3CCOCC3)n2)cc1	/	/	/	/	0%	/
COc1ccc(C(=O)N(Cc2ccccc2)Cc2ccc(OC)c(COc3ccc(NC(C)=O)cc3)c2)cc1	/	/	/	/	0%	/
CC(/C=C1\SC(=S)N(NS(=O)(=O)c2ccccc2)C1=O)=C\c1ccccc1	50µM*	-7%	2%	40µM*	/	36%
COCCN(C(=O)COC(=O)Cc1coc2cc(C)ccc12)c1c(N)n(Cc2ccccc2)c(=O)[nH]c1=O	-7%	3%	-11%	-4%	28µM*	-4%
Cn1c(=O)c(Nc2ccc(Cl)cc2)c2c3c(cccc31)C(=O)c1ccccc1-2	63%	?	112µM*	11%	0%	-29%
CCN(CC(=O)Nc1ccccc1C(F)(F)F)C(=O)CCOc1ccccc1C	1%	45µM*	10%	-15%	-8%[0.505 µM]	12%
COc1ccc(OCC(O)CN2C(=O)c3ccccc3C2=O)cc1 (configuration not stated)	-10%	8%	13%	0%	/	13µM*
COCCn1c(-c2ccc(OC)cc2)c(-c2ccc(OC)cc2)oc1=O	35µM*	-2%	2%	16%	/	-2%
O=c1cc2ncc(-n3cc([N+](=O)[O-])cn3)cn2[nH]1	-1%	0%	8%	-8%	8.9µM*	5%
O=C1S/C(=C\c2ccc(N3CCOCC3)o2)C(=O)N1Cc1ccc(F)cc1	-3%	7%	112µM*	1%	2%	4%
O=c1c(/C=C(\O)c2ccccc2)nc2ccccc2n1-c1ccccc1	104%	100µM*	100µM*	396%	?	0%
CCOC(=O)c1cc(-c2ccc(OC)cc2)nn1-c1ccccc1C(=O)O	-7%	-2%	-2%	-5%	7.9µM*	1%
Cn1cnnc1Sc1ccc(/C=C(\CCC(=O)O)c2nc3ccccc3s2)cc1[N+](=O)[O-]	2%	-8%	6%	9%	-6%	-3%
COc1cccc(/C=N/NC(=O)CCc2n[nH]c(=O)[nH]c2=O)c1O	7%	-10%	-7%	4%	1%	6%
